In the library only some 9.3% were active in any assay of this set; here they are far more common.
SMN2 splice enh: qHTS Assay for Enhancers of SMN2 Splice Variant Expression; HEK293 SMN2-luciferase splicing reporter, luminescence, 30-36 h; Potency, µM (top dose mostly 46.1 µM), hits mostly activators; 2.8% of 210,000 active; AID 1458, 2008; also: nearly all actives have a fitted effect of over 55% in size
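qHTS luciferase splicing reporter: luminescence rises when SMN2 exon 7 is included in transfected HEK293 cells. Compound exposure lasted 30-36 h at 37C, with 4.5 mM final sodium butyrate as control, followed by a ONE-Glo read.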
ELG1 DNA repair: qHTS screen for small molecules that inhibit ELG1-dependent DNA repair in human embryonic kidney (HEK293T) cells expressing luciferase-tagged ELG1. Potency, µM (titrated, usually from 46.1 µM), hits mostly inhibitors. 2.3% of 330,000 active. HEK293T ELG1-luciferase reporter, luminescence, 16 h; DNA damage induced by 5-fluorouridine; also: nearly all actives have a fitted effect of over 55% in size
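Quantitative HTS, concentration-response format. 2,000 cells/well co-treated with 5-fluorouridine and compound, 16 hr in 5% CO2 at 37 °C; ONE-Glo luminescence read after 30 min.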
Rab9 prom act: qHTS Assay for Rab9 Promoter Activators; Huh7 Rab9 promoter-luciferase reporter, luminescence, 24 h; Potency, µM (top dose mostly 9.22 µM), hits mostly activators; 2.8% of 320,000 active; AID 485297, 2010; also: nearly all actives have a fitted effect of over 60% in size
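Measured in stably transfected Huh7 cells bearing a Rab9 promoter–luciferase construct: 24 h compound treatment at 37 °C, followed by luminescence detection.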
NPC1 promoter act: qHTS Assay for NPC1 Promoter Activators; AID 485313, 2010; Potency, µM (series often up to 9.22 µM), actives largely listed as activators; Huh7 NPC1 promoter luciferase reporter, 24 h; 2.4% of 320,000 active; also: nearly all actives have a fitted effect of over 60% in size
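Compounds in DMSO were transferred onto Huh7 NPC1-luciferase reporter cells pre-incubated 2 h; after 24 h at 37 °C, Amplite reagent was dispensed and luminescence recorded 10 min later.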
ELG1 genotox: qHTS screen for small molecules that induce genotoxicity in human embryonic kidney (HEK293T) cells expressing luciferase-tagged ELG1; HEK293T ELG1-luciferase reporter, luminescence, 16 h; Potency, µM (doses to about 46 µM), actives largely listed as activators; 1.3% of 330,000 active; AID 504466, 2011; also: nearly all actives have a fitted effect of over 60% in size
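Genotoxic stress is detected as increased luminescence from luciferase-tagged ELG1 in HEK293T cells, measured with ONE-Glo after a 16 hr treatment at 37 °C.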
FLuc modulator: qHTS profiling assay for firefly luciferase inhibitor/activator using purifed enzyme and Km concentrations of substrates (counterscreen for miR-21 project). 6.9% of 360,000 active. purified FLuc, Km substrates, luminescence inhibition. Potency, µM (top dose mostly 57.5 µM), most hits filed as inhibitors. Luciferin 4-monooxygenase (Photinus pyralis), P08659; also: nearly all actives have a fitted effect of over 55% in size
Target sequence (P08659 whole entry, looked up): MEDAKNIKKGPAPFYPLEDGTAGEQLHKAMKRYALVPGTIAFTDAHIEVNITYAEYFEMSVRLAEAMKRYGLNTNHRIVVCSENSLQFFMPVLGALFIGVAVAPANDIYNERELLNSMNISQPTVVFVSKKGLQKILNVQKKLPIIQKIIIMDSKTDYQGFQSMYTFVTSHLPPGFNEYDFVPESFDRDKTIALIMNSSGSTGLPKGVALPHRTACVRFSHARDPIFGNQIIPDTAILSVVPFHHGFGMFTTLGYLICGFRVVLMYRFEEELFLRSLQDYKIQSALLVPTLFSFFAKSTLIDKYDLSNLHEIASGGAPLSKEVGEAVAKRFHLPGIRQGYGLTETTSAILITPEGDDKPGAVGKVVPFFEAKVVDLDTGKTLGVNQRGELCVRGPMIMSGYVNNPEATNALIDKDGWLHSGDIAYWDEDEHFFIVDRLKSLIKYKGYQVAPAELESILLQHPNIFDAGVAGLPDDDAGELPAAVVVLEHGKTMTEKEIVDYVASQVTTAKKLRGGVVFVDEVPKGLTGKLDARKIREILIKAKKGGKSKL
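Biochemical qHTS of compounds, final roughly 60 µM downward over six points, against 10 nM purified firefly luciferase using Km concentrations of substrates (10 uM D-luciferin, 10 uM ATP) in Tris acetate pH 7.5 buffer; luminescence output.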
Numbers stand for hits; - = inactive; ? = inconclusive; . = not tested or not shown; [ ] = dose if it differs, or a comment. Calls follow the shape of the dose curve; as a rule, active = well fitted curve in the direction sought with a large enough effect; inconclusive = small, poorly fitted or top-dose-only effect, or another doubt; inactive = no such curve, though single readings can be large; an effect the other way counts as inactive or inconclusive.

SMILES | SMN2 splice enh | ELG1 DNA repair | Rab9 prom act | NPC1 promoter act | ELG1 genotox | FLuc modulator
CCCCN(CC)CCNC(=O)CCC(=O)Nc1ccc2nc(N3CCN(C)CC3)cc(C)c2c1 | - | ? | - | - | - | -
COc1ccc(Nc2ncnc3c2c(C)c(C)n3CCO)cc1 | . | ? | 1.6µM | 1µM | 8.2µM | 5.4µM
CS(=O)(=O)c1cccc(NC(=O)CSc2nnc3n2CCCCC3)c1 | . | - | - | - | - | .
Cc1[nH]c(=O)[nH]c(=O)c1/C=C/C(=O)O | . | - | - | - | - | -
Cc1ccc(-n2cc(C(=O)c3cc(Cl)ccc3O)cc(C#N)c2=O)cc1 | - | - | - | - | - | -
CCOc1ccc(CNS(=O)(=O)c2ccc(-c3coc(C)n3)cc2)cc1OC | . | . | . | . | . | -
Cc1cc(C)n(CCC(=O)N/N=C/c2c(O)ccc3ccccc23)n1 | . | 3.7µM | - | - | - | -
CC(=O)c1c(C)[nH]c(C(=O)OCc2cccc(Cl)c2)c1C | - | - | - | - | - | ?
COc1ccc(N2CCN(C(=O)CNC(=O)Cc3ccc(Cl)cc3)CC2)cc1 | . | - | - | - | - | -
Cc1nc(SC(C)C(=O)NCC2CCCO2)c2cc(-c3ccccc3)sc2n1 (configuration not stated) | . | ? | - | - | - | 12µM
COCCN(CCOC)C(=O)c1ccc(CSc2nc3ccccc3s2)cc1 | . | ? | - | - | - | 17µM
O=C(Nc1ccc2c(c1)OCO2)C1CCCN1C(=O)NCc1ccccc1 (configuration not stated) | - | - | - | - | - | -
CCOC(=O)c1ccc(NC(=O)CN2C(=O)NC3(CCCCCCC3)C2=O)cc1 | . | - | - | - | - | ?
COC(=O)c1sc2nc(CN3CCOCC3)nc(N3CCOCC3)c2c1C | - | - | - | - | - | -
COc1ccc(C(=O)N2CCc3ccccc32)cc1 | 11.2µM | ? | ? | - | ? | ?
N#C/C(C(=O)Oc1ccccc1)=C1\C=CC=CN1 | - | ? | 2.82µM | 3.55µM | ? | 19µM
CNc1ncc(C(=O)c2ccc(Cl)cc2)s1 | 12.6µM | ? | 2.82µM | 3.55µM | ? | 10.7µM
O=c1c2ccccc2oc2cc(OCc3ccc(F)cc3)cc(O)c12 | . | - | - | - | - | -
CN(C)c1ccc(CC(=O)c2nc3ccccc3s2)cc1 | - | ? | 2.5µM | ? | ? | 8.5µM
CC1Cc2ccccc2N1c1ncnc2nc[nH]c12 (configuration not stated) | - | - | - | - | - | 21µM
CCC(=O)Nc1sc2c(c1C#N)CCCCC2 | ? | ? | ? | - | - | -[2.3 µM]
O=C(O)CCCN=CC1=C(O)C(C(=O)c2ccccc2)CCC1=O (configuration not stated) | - | - | - | - | - | -
N#CC1=C(N)n2c(s/c(=C\c3ccco3)c2=O)=C(C#N)C1c1ccco1 (configuration not stated) | - | - | - | - | - | -
COc1cc(OC)c2c(=O)c(-c3ccccc3)coc2c1 | 11µM | . | . | . | . | .
CCCn1nc2cc(C(=O)NC3CCCc4ccccc43)ccc2c1OCC (configuration not stated) | - | - | - | - | - | -
SMILES | SMN2 splice enh | ELG1 DNA repair | Rab9 prom act | NPC1 promoter act | ELG1 genotox | FLuc modulator
CCC(=O)c1ccc(OCC(=O)Nc2nc(-c3cccnc3)cs2)cc1 | . | ? | - | - | - | -
CCOc1ccc(OCC)c(NC(=O)CSc2nc3c(c(=O)n(C)c(=O)n3C)n2C(C)C)c1 | . | 12µM | - | - | - | -
Cc1ccc2c(CN3CCC(C)CC3)cc(=O)oc2c1 | 14µM | ? | 1.8µM | 3.5µM | 4.6µM | 7.6µM
Cc1ccc(NC(=O)c2ccc(CSc3nnc(-c4ccncc4)n3C)cc2)c(C)c1 | - | - | - | - | - | ?
CN1CCN(CCNC(=O)c2ccc3nc(-c4ccc(F)cc4)c(-c4ccc(F)cc4)nc3c2)CC1 | . | - | - | - | - | -
CCc1ccc(OCC(=O)OCC(=O)NC2CCCC(C)C2C)cc1 (configuration not stated) | . | ? | . | . | - | .
O=C(c1ccc(Cl)cc1)c1cnc2ccccn12 | - | ? | 2.5µM | 3.2µM | 12µM | 9.5µM
CC(C)(C)N1C(=O)c2ccc(C(=O)Nc3ccc(C(=O)O)cc3)cc2C1=O | . | - | - | - | - | 11µM
CC(C)Cn1c(=O)[nH]c(=O)c2c(C(F)(F)F)cc(-c3ccccc3)nc21 | . | ? | - | - | - | -
CC(=O)c1ccc(NC(=S)NNC(=O)c2ccncc2)cc1 | - | ? | - | - | - | 19µM
COc1ccc(N2CCN(C(=O)COc3ccc4ccccc4c3)CC2)cc1 | - | - | - | - | - | -
CC(C)(C)c1csc(N/N=C/c2cccnc2)n1 | ? | ? | 3.2µM | ? | ? | 12µM
O=C(Nc1cccnc1Cl)c1noc2c1CCc1ccccc1-2 | . | ? | 3.2µM | 2.5µM | - | ?
CCc1nc(Nc2ccc3c(c2)OCO3)c2oc3ccccc3c2n1 | - | ? | - | - | - | ?
CCCCn1cnc2cc(NC(=O)c3cc(OC)c(OC)c(OC)c3)ccc21 | - | . | . | . | . | -
CCCn1c(C)cc(C(=O)COc2ccc(C)nc2[N+](=O)[O-])c1C | . | ? | - | - | - | ?
N#CCSc1nnc(-c2sc3ccccc3c2Cl)o1 | - | ? | - | - | - | 16.9µM
COC(=O)c1sccc1NC(=O)Nc1cc(OC)ccc1OC | . | - | - | - | - | -
O=C(c1cc(Cl)ccc1O)N1CCN(S(=O)(=O)c2cccs2)CC1 | . | - | - | - | - | -
NC1=NN=C(c2ccc3c(c2)OCCO3)CS1 | 2.5µM | ? | 0.56µM | 1µM | - | 5.4µM
CC1CCc2nc(/C(C#N)=C/c3cccnc3)sc2C1 (configuration not stated) | 2µM | ? | 1.26µM | ? | 2.31µM | 2.13µM
COc1ccccc1C1CC(c2cccs2)=Nc2ccccc2S1 (configuration not stated) | - | ? | - | - | ? | ?
Cc1cc2nccc(-c3ccncc3)n2n1 | - | 13µM | - | - | - | -
Cc1nc2ccc(C(=O)N/N=C/c3cc([N+](=O)[O-])ccc3O)cc2[nH]1 | - | - | - | - | - | -
C=CCNC(=S)N1CCC(C(=O)c2ccc3c(c2)OCCO3)CC1 | . | - | - | - | - | -
CCCCc1ccc(-c2nc(NC(=O)C3C4CCC(O4)C3C(=O)O)sc2C)cc1 (configuration not stated) | - | ? | - | - | 16µM | 21µM
CCOC(=O)N1CCN(S(=O)(=O)c2cc(Cl)c(OC)cc2Cl)CC1 | - | - | - | - | - | -
